# Source: PMC8384837, “Expanding the binding specificity for RNA recognition by a PUF domain”
# Substitutions are numbered along the chain they refer to.
# Legend:
# Assay in all cases: yeast three-hybrid, YBZ-1, SC-Leu-His + 0.5 mM 3-AT, 4 days
# Settings in all cases: tags: N-Gal4 AD-HA kept; label: inside an RPR1-promoter hybrid RNA with tandem MS2 sites; ssRNA
# PUM1 PUF domain R7-RML = PUM1 PUF domain R7-RML (Homo sapiens, UniProt Q14671 828-1176, S1079R;N1080M;E1083L)
# How it was run: (§1)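 A centromeric plasmid in strain YBZ-1 co-expressed Pumilio-1 PUF domain libraries, randomized at the three base-contacting residues of each repeat, with matching RNA elements; the strain carries a LexA–MS2 coat fusion and a HIS3 reporter. After four days on SC-Leu (input) or SC-Leu-His + 0.5 mM 3-AT (selection), the repeat regions were PCR-amplified and Illumina-sequenced. The interaction score is the log change in variant frequency from input to selection, using log2 and a pseudocount of 1 where absent.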
# PUM1 PUF domain R8-RHE = PUM1 PUF domain R8-RHE (Homo sapiens, UniProt Q14671 828-1176, N1122R;Y1123H;Q1126E)
# How it was run: as §1
# PUM1 PUF domain R1-RRK = PUM1 PUF domain R1-RRK (Homo sapiens, UniProt Q14671 828-1176, S863R;Q867K)
# How it was run: as §1
# PUM1 PUF domain R3-LSR = PUM1 PUF domain R3-LSR (Homo sapiens, UniProt Q14671 828-1176, C935L;R936S;Q939R)
# How it was run: as §1
# PUM1 PUF domain R3-LFA = PUM1 PUF domain R3-LFA (Homo sapiens, UniProt Q14671 828-1176, C935L;R936F;Q939A)
# How it was run: as §1
# PUM1 PUF domain R5-RHG = PUM1 PUF domain R5-RHG (Homo sapiens, UniProt Q14671 828-1176, C1007R;R1008H;Q1011G)
# How it was run: as §1
# PUM1 PUF domain R6-GFA = target: T1, PUM1 PUF domain R6-GFA (Homo sapiens, UniProt Q14671 828-1176, N1043G;Y1044F;Q1047A)
# T1 sequence: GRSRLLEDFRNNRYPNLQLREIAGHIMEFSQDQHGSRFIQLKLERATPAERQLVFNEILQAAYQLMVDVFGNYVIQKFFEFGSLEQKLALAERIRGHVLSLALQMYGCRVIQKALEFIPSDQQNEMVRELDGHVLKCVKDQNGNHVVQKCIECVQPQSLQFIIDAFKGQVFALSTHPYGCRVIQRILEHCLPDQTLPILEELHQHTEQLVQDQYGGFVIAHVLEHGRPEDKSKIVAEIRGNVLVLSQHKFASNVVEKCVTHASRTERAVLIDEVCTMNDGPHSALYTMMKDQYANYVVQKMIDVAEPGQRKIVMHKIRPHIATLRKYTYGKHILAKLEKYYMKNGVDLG
# How it was run: as §1
# PUM1 PUF domain R6-MYS = target: T2, PUM1 PUF domain R6-MYS (Homo sapiens, UniProt Q14671 828-1176, N1043M;Q1047S)
# T2 sequence: T1 sequence with G216M, F217Y, A220S
# How it was run: as §1
# PUM1 PUF domain R5-PMG = PUM1 PUF domain R5-PMG (Homo sapiens, UniProt Q14671 828-1176, C1007P;R1008M;Q1011G)
# How it was run: as §1
# PUM1 PUF domain R4-NFS = PUM1 PUF domain R4-NFS (Homo sapiens, UniProt Q14671 828-1176, H972F;Q975S)
# How it was run: as §1
sequence,measurement,setting,value
GGCUAGAACUAGUGGAUCCCCCGGCGCCCGGCGGCUCGAGCCCGGGUAAGUUUAAAUAGUCUGCAUGCCGCCGGGCGCCAUGCCUGCAGGUCGACUCUAGAAAACAUG,binding signal,PUM1 PUF domain R7-RML,2.71 log2 enrichment (interaction score)
GGCUAGAACUAGUGGAUCCCCCGGCGCCCGGCGGCUCGAGCCCGGGUAAGCGUAAAUAGUCUGCAUGCCGCCGGGCGCCAUGCCUGCAGGUCGACUCUAGAAAACAUG,binding signal,PUM1 PUF domain R8-RHE,3.02 log2 enrichment (interaction score)
GGCUAGAACUAGUGGAUCCCCCGGCGCCCGGCGGCUCGAGCCCGGGUAAGUGUAAAUCGUCUGCAUGCCGCCGGGCGCCAUGCCUGCAGGUCGACUCUAGAAAACAUG,binding signal,PUM1 PUF domain R1-RRK,2.94 log2 enrichment (interaction score)
GGCUAGAACUAGUGGAUCCCCCGGCGCCCGGCGGCUCGAGCCCGGGUAAGUGUAAUUAGUCUGCAUGCCGCCGGGCGCCAUGCCUGCAGGUCGACUCUAGAAAACAUG,binding signal,PUM1 PUF domain R3-LSR,4.8 log2 enrichment (interaction score)
same,binding signal,PUM1 PUF domain R3-LFA,2.26 log2 enrichment (interaction score)
GGCUAGAACUAGUGGAUCCCCCGGCGCCCGGCGGCUCGAGCCCGGGUAAGUGUAAGUAGUCUGCAUGCCGCCGGGCGCCAUGCCUGCAGGUCGACUCUAGAAAACAUG,binding signal,PUM1 PUF domain R3-LSR,5.61 log2 enrichment (interaction score)
same,binding signal,PUM1 PUF domain R3-LFA,4.36 log2 enrichment (interaction score)
GGCUAGAACUAGUGGAUCCCCCGGCGCCCGGCGGCUCGAGCCCGGGUAAGUGUAAAUUGUCUGCAUGCCGCCGGGCGCCAUGCCUGCAGGUCGACUCUAGAAAACAUG,binding signal,PUM1 PUF domain R1-RRK,2.68 log2 enrichment (interaction score)
GGCUAGAACUAGUGGAUCCCCCGGCGCCCGGCGGCUCGAGCCCGGGUAAGUGUCAAUAGUCUGCAUGCCGCCGGGCGCCAUGCCUGCAGGUCGACUCUAGAAAACAUG,binding signal,PUM1 PUF domain R5-RHG,5.64 log2 enrichment (interaction score)
GGCUAGAACUAGUGGAUCCCCCGGCGCCCGGCGGCUCGAGCCCGGGUAAGUGUAAAUAGUCUGCAUGCCGCCGGGCGCCAUGCCUGCAGGUCGACUCUAGAAAACAUG,binding signal,PUM1 PUF domain R5-RHG,2.92 log2 enrichment (interaction score)
same,binding signal,PUM1 PUF domain R6-GFA,2.37 log2 enrichment (interaction score)
same,binding signal,PUM1 PUF domain R6-MYS,4.63 log2 enrichment (interaction score)
same,binding signal,PUM1 PUF domain R5-PMG,0.4 log2 enrichment (interaction score)
same,binding signal,PUM1 PUF domain R8-RHE,2.1 log2 enrichment (interaction score)
GGCUAGAACUAGUGGAUCCCCCGGCGCCCGGCGGCUCGAGCCCGGGUAAGUGUUAAUAGUCUGCAUGCCGCCGGGCGCCAUGCCUGCAGGUCGACUCUAGAAAACAUG,binding signal,PUM1 PUF domain R5-RHG,5.88 log2 enrichment (interaction score)
same,binding signal,PUM1 PUF domain R5-PMG,3.73 log2 enrichment (interaction score)
GGCUAGAACUAGUGGAUCCCCCGGCGCCCGGCGGCUCGAGCCCGGGUAAGUGUAUAUAGUCUGCAUGCCGCCGGGCGCCAUGCCUGCAGGUCGACUCUAGAAAACAUG,binding signal,PUM1 PUF domain R4-NFS,3.51 log2 enrichment (interaction score)
